Laboratory results published in PubChem BioAssay.
The source made the active and inactive calls.

How the values were obtained:
[1] = system: PRMT1 (protein arginine N-methyltransferase 1); assay: PRMT1 binders on small-molecule microarrays, primary screen, biochemical, small-molecule microarray, 635 nm fluorescence (AID 1088); details: small-molecule microarray binding, higher = more signal;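 note: binding of Prmt1 protein to compounds spotted on small-molecule microarray slides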
[2] = yeast growth modulation, basal conditions, primary screen, YJM789 clinical isolate, OD600, 24 h (AID 1089);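 note: growth of clinical yeast isolate S. cerevisiae YJM 789 seeded 1000 cells per well; test concentration not given here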; details: S. cerevisiae YJM789 growth, higher = more signal, called active from +8 up or from −8 down
[3] = fission yeast growth modulation, primary screen, strain 972, OD600, 24 h, no modulator (AID 1090);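 note: basal condition with compound alone and no growth modifier present; test concentration not given here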; details: S. pombe 972 growth, higher = more signal, called active from +8 up or from −8 down
[4] = S. cerevisiae growth modulation with rapamycin, primary screen, strain BY4716, OD600, 96 h (AID 1091); details: higher = more signal, called active from +8 up or from −8 down; note: test concentration not given here
[5] = molecular target: Torsin-1A-interacting protein 2 (Homo sapiens) (UniProt Q8NFQ8); assay: LULL1 binders on small-molecule microarray, primary screen, cell lysate, human LULL1 lysate, 635/667 nm fluorescence (AID 1092); details: hLULL1 lysate binding, 635 nm fluorescence, higher = more signal;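 note: probe is lysate of COS7 cells overexpressing human LULL1; score merges per-feature 667 nm fluorescence with signal-to-noise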
Chain of Torsin-1A-interacting protein 2 (Homo sapiens) (Q8NFQ8 whole entry, looked up): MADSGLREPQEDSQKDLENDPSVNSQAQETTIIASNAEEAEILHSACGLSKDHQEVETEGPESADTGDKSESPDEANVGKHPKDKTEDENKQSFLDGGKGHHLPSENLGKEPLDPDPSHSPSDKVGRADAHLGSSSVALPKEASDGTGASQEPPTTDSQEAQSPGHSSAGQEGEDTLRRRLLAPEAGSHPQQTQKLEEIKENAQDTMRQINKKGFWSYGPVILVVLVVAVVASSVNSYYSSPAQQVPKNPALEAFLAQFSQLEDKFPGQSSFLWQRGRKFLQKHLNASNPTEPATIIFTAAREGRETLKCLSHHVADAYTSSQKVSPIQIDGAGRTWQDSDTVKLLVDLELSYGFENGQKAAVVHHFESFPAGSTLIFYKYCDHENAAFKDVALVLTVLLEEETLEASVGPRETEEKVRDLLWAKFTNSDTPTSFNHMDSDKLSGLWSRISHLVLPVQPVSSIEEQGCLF

[6] = E. coli growth modulation, two-sided OD650, primary screen, E. coli filamentation project, strain DRC41, 24 h (AID 1093); details: OD650, 24 h, higher = more signal, called active from +8 up or from −8 down;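 note: MC1000 strain lacking acrAB efflux and sulA so SOS filamentation is blocked; test concentration not given here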
[7] = small-molecule microarray binders of probe aLefty2, primary screen, biochemical, biotinylated probe, 635/667 nm fluorescence (AID 1094); details: higher = more signal;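 note: score merges spot fluorescence near 667 nm with spot signal-to-noise ratio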
[8] = system: Noggin (protein binding on small-molecule microarray); assay: Noggin binders on small-molecule microarray, primary screen, biochemical, 635/667 nm fluorescence (AID 1095); details: 635 nm fluorescence, higher = more signal;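 note: score merges 667 nm feature fluorescence with signal to noise over triplicate slides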
[9] = molecular target: Neurogenic locus notch homolog protein 3 (Homo sapiens) (UniProt Q9UM47); assay: NOTCH3 binders on small-molecule microarray, primary screen, biochemical, 635/667 nm fluorescence (AID 1096); details: NOTCH3 binding, 635 nm fluorescence, higher = more signal
Chain of Neurogenic locus notch homolog protein 3 (Homo sapiens) (Q9UM47 whole entry, looked up): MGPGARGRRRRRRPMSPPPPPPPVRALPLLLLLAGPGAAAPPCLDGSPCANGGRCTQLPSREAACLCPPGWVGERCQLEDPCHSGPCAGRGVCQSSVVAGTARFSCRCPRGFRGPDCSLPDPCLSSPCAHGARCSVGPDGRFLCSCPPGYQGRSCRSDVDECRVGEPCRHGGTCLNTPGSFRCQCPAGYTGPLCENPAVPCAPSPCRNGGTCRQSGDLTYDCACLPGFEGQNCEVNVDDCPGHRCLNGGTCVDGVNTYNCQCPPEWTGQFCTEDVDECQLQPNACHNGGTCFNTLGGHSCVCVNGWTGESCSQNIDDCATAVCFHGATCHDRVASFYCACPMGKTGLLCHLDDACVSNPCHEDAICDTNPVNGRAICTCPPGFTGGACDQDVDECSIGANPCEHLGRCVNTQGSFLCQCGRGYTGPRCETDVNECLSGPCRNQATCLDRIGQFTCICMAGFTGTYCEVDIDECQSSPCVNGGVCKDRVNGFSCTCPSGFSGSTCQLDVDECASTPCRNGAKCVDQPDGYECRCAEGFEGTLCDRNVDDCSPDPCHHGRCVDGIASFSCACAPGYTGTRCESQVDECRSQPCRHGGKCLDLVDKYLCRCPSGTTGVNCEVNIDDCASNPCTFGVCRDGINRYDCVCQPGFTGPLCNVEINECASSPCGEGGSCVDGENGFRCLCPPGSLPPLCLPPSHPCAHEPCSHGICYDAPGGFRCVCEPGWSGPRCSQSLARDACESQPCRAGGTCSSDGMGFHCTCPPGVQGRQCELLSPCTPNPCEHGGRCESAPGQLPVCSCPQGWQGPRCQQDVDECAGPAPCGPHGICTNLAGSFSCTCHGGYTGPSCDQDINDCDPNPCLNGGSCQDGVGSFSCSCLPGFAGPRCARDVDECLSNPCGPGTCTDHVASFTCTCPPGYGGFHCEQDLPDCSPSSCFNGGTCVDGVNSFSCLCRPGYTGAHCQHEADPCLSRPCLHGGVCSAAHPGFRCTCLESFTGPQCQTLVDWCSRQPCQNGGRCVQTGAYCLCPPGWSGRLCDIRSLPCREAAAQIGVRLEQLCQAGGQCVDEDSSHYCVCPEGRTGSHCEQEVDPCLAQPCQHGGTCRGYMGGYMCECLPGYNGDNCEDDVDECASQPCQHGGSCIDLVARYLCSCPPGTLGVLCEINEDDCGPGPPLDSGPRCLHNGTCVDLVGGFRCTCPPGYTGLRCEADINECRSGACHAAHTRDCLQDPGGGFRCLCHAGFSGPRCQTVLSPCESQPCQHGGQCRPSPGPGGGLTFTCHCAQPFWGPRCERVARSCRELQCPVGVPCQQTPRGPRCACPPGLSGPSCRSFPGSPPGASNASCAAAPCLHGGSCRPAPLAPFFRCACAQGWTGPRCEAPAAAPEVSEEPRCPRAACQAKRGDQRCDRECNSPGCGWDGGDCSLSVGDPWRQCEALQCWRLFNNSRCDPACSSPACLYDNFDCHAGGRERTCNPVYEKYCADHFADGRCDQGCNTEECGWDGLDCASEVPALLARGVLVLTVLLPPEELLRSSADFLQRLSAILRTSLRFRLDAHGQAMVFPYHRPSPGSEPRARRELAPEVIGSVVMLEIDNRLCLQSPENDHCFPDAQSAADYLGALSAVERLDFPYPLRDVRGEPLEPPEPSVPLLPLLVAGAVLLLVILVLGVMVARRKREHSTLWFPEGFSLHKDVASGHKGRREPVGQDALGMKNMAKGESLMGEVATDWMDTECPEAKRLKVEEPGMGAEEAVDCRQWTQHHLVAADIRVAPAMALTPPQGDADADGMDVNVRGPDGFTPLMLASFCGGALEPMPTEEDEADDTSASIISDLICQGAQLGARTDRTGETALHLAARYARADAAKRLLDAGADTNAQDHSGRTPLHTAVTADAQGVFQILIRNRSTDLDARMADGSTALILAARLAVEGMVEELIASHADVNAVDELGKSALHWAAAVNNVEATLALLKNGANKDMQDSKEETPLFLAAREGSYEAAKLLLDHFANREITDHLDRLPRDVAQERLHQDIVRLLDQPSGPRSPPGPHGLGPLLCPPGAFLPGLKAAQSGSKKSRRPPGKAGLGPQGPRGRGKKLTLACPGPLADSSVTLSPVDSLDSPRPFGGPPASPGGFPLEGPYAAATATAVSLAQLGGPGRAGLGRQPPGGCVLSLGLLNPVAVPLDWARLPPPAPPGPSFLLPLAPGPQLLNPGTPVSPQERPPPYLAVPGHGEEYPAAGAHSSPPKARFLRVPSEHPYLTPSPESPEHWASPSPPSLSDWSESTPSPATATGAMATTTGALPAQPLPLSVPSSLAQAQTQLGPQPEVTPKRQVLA

[10] = small-molecule microarray binders of probe aEGFR, primary screen, biochemical, biotinylated probe, 635/667 nm fluorescence (AID 1097); details: higher = more signal;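 note: probe is a biotinylated anti-EGFR antibody binding compounds printed on slides; score combines fluorescence near 667 nm and signal to noise of each spot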
[11] = system: Plasmodium falciparum Sir2 (PF13_0152, Sir2A); assay: pfSir2 binders on small-molecule microarrays, primary screen, biochemical, small-molecule microarray, 635 nm fluorescence (AID 1098); details: small-molecule microarray binding, fluorescence 635 nm; higher = more signal;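 note: score merges spot fluorescence intensity with its signal-to-noise ratio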
[12] = small-molecule microarray binders of probe aDKK1, primary screen, biochemical, biotinylated probe, 635/667 nm fluorescence (AID 1099); details: higher = more signal;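 note: score merges 667nm spot fluorescence with signal to noise across triplicate slides; reference of the scale not given here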
[13] = small-molecule microarray binders of probe aCHRDL2, primary screen, biochemical, biotinylated probe, 635/667 nm fluorescence (AID 1100); details: higher = more signal
[14] = splicing luciferase reporter signal modulators, primary screen, spliceosome inhibition project, cell-based, HEK293, splice +/- reporter (AID 1101); details: luminescence, 24 h, higher = more signal, called active from +8 up or from −8 down;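 note: HEK293 cells carrying a splicing-competent luciferase reporter gene; test concentration not given here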
[15] = molecular target: Fibroblast growth factor 10 (Homo sapiens) (UniProt O15520); assay: FGF10 binders on small-molecule microarrays, primary screen, biochemical, small-molecule microarray, 635 nm fluorescence (AID 1102); details: FGF10 binding, fluorescence 635 nm, higher = more signal
Chain of Fibroblast growth factor 10 (Homo sapiens) (O15520 whole entry, looked up): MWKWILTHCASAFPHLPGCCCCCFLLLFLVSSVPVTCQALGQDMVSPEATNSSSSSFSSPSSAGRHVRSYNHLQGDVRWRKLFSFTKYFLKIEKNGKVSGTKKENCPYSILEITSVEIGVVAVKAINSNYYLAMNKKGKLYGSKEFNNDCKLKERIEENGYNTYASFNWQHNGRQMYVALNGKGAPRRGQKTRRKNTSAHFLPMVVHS

[16] = system: glycogen synthase kinase-3 (GSK3A per assay name; protocol says GSK3B); assay: GSK3 binders on small-molecule microarrays, primary screen, biochemical, small-molecule microarray, 635 nm fluorescence, GSK3A (AID 1103); details: small-molecule microarray binding, fluorescence 635 nm; higher = more signal; note: the record names both GSK3A and GSK3B
[17] = molecular target: Epidermal growth factor receptor (Homo sapiens) (UniProt P00533); assay: EGFR binders on small-molecule microarrays, primary screen, biochemical, small-molecule microarray, 635 nm fluorescence (AID 1104); details: EGFR binding, higher = more signal;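 note: score merges 667 nm emission intensity with spot signal to noise over triplicate slides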
Chain of Epidermal growth factor receptor (Homo sapiens) (P00533 whole entry, looked up): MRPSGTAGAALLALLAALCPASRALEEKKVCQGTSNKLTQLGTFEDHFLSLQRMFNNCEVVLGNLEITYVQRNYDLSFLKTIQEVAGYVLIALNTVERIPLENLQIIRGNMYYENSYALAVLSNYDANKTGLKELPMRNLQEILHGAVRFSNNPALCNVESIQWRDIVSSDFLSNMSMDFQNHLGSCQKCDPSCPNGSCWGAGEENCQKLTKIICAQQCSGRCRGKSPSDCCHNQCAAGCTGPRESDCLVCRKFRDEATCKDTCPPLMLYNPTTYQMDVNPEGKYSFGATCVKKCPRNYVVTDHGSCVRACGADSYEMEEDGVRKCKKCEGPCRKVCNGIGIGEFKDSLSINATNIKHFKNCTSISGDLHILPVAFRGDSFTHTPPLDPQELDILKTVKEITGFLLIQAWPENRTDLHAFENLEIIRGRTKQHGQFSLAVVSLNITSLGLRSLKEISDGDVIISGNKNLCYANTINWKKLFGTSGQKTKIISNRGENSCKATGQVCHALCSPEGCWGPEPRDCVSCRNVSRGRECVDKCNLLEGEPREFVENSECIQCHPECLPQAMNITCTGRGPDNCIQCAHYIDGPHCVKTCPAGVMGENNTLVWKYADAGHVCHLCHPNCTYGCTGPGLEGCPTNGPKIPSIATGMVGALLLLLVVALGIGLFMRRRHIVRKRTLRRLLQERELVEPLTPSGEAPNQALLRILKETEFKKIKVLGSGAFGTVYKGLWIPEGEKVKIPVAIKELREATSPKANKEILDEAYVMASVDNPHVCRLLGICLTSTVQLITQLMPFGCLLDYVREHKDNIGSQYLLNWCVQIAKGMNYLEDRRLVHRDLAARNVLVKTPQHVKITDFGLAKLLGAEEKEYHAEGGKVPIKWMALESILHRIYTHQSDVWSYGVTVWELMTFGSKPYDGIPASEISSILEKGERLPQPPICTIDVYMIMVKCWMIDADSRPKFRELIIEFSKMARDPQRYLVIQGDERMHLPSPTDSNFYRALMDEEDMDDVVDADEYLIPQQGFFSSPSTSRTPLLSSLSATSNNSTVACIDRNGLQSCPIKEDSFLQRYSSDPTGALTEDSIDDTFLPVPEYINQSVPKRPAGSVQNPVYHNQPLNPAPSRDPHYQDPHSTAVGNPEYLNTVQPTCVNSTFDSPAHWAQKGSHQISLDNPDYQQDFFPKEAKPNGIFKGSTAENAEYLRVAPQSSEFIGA

[18] = molecular target: Follistatin-related protein 3 (Homo sapiens) (UniProt O95633); assay: FSTL3 binders on small-molecule microarrays, primary screen, biochemical, small-molecule microarray, 635 nm fluorescence (AID 1105); details: FSTL3 binding, higher = more signal;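 note: score merges emission near 667 nm and signal to noise per printed spot across three slides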
Chain of Follistatin-related protein 3 (Homo sapiens) (O95633 whole entry, looked up): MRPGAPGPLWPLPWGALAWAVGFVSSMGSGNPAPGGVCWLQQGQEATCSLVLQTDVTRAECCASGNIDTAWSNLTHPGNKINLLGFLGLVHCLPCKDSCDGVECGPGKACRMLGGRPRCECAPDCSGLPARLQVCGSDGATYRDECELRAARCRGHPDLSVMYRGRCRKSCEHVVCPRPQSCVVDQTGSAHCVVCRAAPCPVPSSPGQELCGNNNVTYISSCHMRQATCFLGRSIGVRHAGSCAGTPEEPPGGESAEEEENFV

[19] = molecular target: Dickkopf-related protein 1 (Homo sapiens) (UniProt O94907); assay: DKK1 binders on small-molecule microarrays, primary screen, biochemical, small-molecule microarray, 635 nm fluorescence scan (AID 1106); details: DKK1 binding, higher = more signal;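 note: score merges emission near 667 nm with signal to noise over three replicate slides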
Chain of Dickkopf-related protein 1 (Homo sapiens) (O94907 whole entry, looked up): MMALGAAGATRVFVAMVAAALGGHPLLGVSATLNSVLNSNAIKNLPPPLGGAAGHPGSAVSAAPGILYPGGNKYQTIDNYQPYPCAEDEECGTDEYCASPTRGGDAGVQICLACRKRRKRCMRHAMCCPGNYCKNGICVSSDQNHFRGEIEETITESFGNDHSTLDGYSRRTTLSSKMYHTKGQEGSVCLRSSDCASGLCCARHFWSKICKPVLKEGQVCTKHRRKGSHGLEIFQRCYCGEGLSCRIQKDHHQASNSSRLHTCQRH

[20] = system: Inhibin beta A chain (activin A); assay: INHBA (activin A) binders on microarrays, primary screen, biochemical, small-molecule microarray, 635 nm fluorescence scan (AID 1107); details: small-molecule microarray binding, higher = more signal;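 note: mouse activin A protein probed at 4.33 µg/mL on printed slides; score merges bound-protein fluorescence near 667 nm with spot signal-to-noise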

| SMILES | composite z-score [1] | z-score [2] | z-score [3] | z-score [4] | composite z-score [5] | z-score [6] | composite z-score [7] | composite z-score [8] | composite z-score [9] | composite z-score [10] | composite z-score [11] | composite z-score [12] | composite z-score [13] | z-score [14] | composite z-score [15] | composite z-score [16] | composite z-score [17] | composite z-score [18] | composite z-score [19] | composite z-score [20] |
| --- | --- | --- | --- | --- | --- | --- | --- | --- | --- | --- | --- | --- | --- | --- | --- | --- | --- | --- | --- | --- |
| C=CC[C@@]12N=C(c3ccc(OCCCO)cc3)O[C@@H]1c1ccccc1N(CCC)C2=O | 1.55 | -1.01 (inactive) | -2.42 (inactive) | -0.71 (inactive) | 3.12 | 1.34 (inactive) | 0.219 | 0.916 | 1.07 | -0.108 | 1.58 | 0.257 | 0.952 | -0.457 (inactive) | 0.85 | 1.25 | 0.153 | 1.15 | -0.0879 | 1.19 |
| O=C(NCc1ccc(F)cc1)[C@H]1C[C@H]2C(=O)N3CCC[C@H]3C(=O)N2[C@H]1c1ccc(O)cc1 | 0.0679 | -1.04 (inactive) | -1.47 (inactive) | 0.164 (inactive) | -0.296 | 2.41 (inactive) | -0.0963 | -0.139 | -0.484 | -0.169 | 0.605 | -0.294 | -0.292 | -1.62 (inactive) | -0.0335 | -0.73 | 0.192 | -0.423 | 0.889 | -0.964 |
| O=C1O[C@H](c2ccccc2)[C@H](c2ccccc2)N2[C@H]1[C@@H](C(=O)O)[C@]1(C(=O)Nc3ccc(C#CCCO)cc31)[C@H]2c1ccc(OCCO)cc1 | 0.862 | 0.19 (inactive) | -0.428 (inactive) | -0.502 (inactive) | 1.98 | 1.71 (inactive) | 0.547 | 0.452 | 0.105 | -0.0304 | -0.164 | 0.564 | 0.834 | -0.155 (inactive) | 1.12 | 1.27 | 0.0453 | 0.446 | 0.488 | 1.31 |
| COc1ccc(C(O)C2C=CC3C(=O)N(C)C(=O)C3N2N(c2ccccc2)c2ccccc2)cc1 (stereo not given) | 0.923 | -0.054 (inactive) | 0.733 (inactive) | 1.08 (inactive) | 2.18 | -0.994 (inactive) | 0.276 | 0.269 | 0.791 | -0.111 | 1.59 | 0.996 | 0.93 | 1.09 (inactive) | 0.434 | 0.243 | -0.0923 | 0.585 | -0.128 | 1.32 |
| OCCCC1=CC(c2ccc(CN3CCCC3)cc2)N(Cc2cccc(OC(F)(F)F)c2)CC1 (stereo not given) | -0.688 | -2.01 (inactive) | -14.9 (active) | -2.62 (inactive) | 0.203 | -0.987 (inactive) | 0.0029 | 0.123 | -0.752 | -0.181 | 0.203 | -0.0082 | 0.983 | -1.35 (inactive) | -0.327 | -0.517 | 0.297 | 0.0596 | 0.0657 | 1.65 |
| COCCOC(=O)N1C(=O)[C@@]2(c3cc(C#Cc4ccc(OC)cc4)ccc31)[C@H](c1ccc(OCCO)cc1)N1[C@H](c3ccccc3)[C@H](c3ccccc3)OC(=O)[C@H]1[C@@H]2C(=O)NC[C@H](O)c1ccccc1 | 1.5 | 3.3 (inactive) | 2.29 (inactive) | 7.99 (inactive) | 2.31 | 0.0136 (inactive) | 0.3 | 0.729 | 1.1 | 0.259 | 1.38 | 0.92 | 0.537 | -0.279 (inactive) | 1.16 | 1.27 | 0.696 | 0.475 | 0.473 | 0.961 |
| COCCOC(=O)N1C(=O)[C@@]2(c3cc(C#CC4(O)CCCCCC4)ccc31)[C@H](c1ccc(O)cc1)N1[C@H](c3ccccc3)[C@H](c3ccccc3)OC(=O)[C@H]1[C@@H]2C(=O)N1CCCCCCC1 | 1.55 | -0.016 (inactive) | 0.056 (inactive) | 0.367 (inactive) | 2.09 | 0.709 (inactive) | 0.189 | 1.3 | 1.06 | 0.0896 | 1.08 | 1.2 | 0.771 | -0.803 (inactive) | 1.28 | 1.29 | 0.314 | 1.05 | 0.112 | 1.72 |
| CC(C)OC(=O)CC(=O)CC(O)c1cccc([N+](=O)[O-])c1 (stereo not given) | 1.09 | -4.2 (inactive) | -1.84 (inactive) | -2.74 (inactive) | 1.64 | 0.305 (inactive) | -0.186 | -0.164 | 0.83 | -0.0215 | 0.784 | 0.645 | 0.851 | -2.86 (inactive) | 0.366 | 0.814 | -0.113 | 0.753 | -0.229 | 0.916 |
| COc1ccc([Si](C)(C)[C@@H]2[C@@H](CC(=O)N3Cc4ccccc4C[C@H]3CO)O[C@]3(C(=O)N(Cc4ccc(N5CCOC5=O)cc4)c4ccccc43)[C@H]2C)cc1 | 1.57 | -0.631 (inactive) | 0.693 (inactive) | 3.78 (inactive) | 1.56 | 1.36 (inactive) | -0.133 | 1.55 | 1.13 | -0.0947 | 1.09 | -0.115 | -0.271 | -1.36 (inactive) | 0.723 | 0.969 | 0.916 | 1.24 | 0.945 | 1.03 |
